According to PubChem BioAssay (Tox21):
Several values for one entry are separate records, joined by “and”; a condition that tells them apart may be missing. Equal entries are not always repeated. Results filed as inconclusive are left out. Activity calls are given as the source filed them. The call rests on the fitted dose curve; in most records, active means well fitted cell-killing curve with a large enough effect in the repeat runs; inconclusive means weak or mixed curves, or effect the other way; inactive means no such curve, though single readings can be large or run the other way.

Experiment: qHTS assay for identifying genotoxic compounds that show differential cytotoxicity against isogenic chicken DT40 cell lines with known DNA damage response pathways - wild type cell line (AID 743012); further: nearly all actives have a fitted effect of over 60% in size
Details: DT40 wild type chicken cells viability, CellTiter-Glo, 40 h; series mostly up to 68.4 µM; activity change, negative = cytotoxicity: at the top concentration
From the text: U.S. Tox21 Program National Center for Advancing Translational Sciences [NCATS] NIH Chemical Genomics Center [NCGC] U.S. Environmental Protection Agency [EPA] National Institutes of Environmental Health Sciences [NIEHS] National Toxicology Program [NTP] U.S. Food and Drug Administration [FDA] Tox21 Assay Overview: DNA repair pathways play a critical role in cellular homeostasis by repairing DNA damage induced by endogenous processes and xenobiotics. Isogenic chicken DT40 cell lines deficient in different DNA repair pathways can be used to identify genotoxic compounds and aid in characterizing the nature of the DNA damage induced. Two DNA repair-deficient cell lines with disrupted genes, Rad54/Ku70 or Rev3, were used to screen the Tox21 10K compound library. Possible genotoxicity was based on the presence of a significant increase in cytotoxicity in one or more of the DNA repair-deficient cell lines compared to that observed in the parental DNA repair-proficient cell line. CellTiter Glo viability assay (Promega, Madison, WI) was used to measure cell viability in these cells after compound treatment. This assay includes the data from the wild type cell line.
Tox21 Assay Protocol Summary: 300 DT40 wild type cells in 5 uL/well were dispensed into white, solid-bottom 1536-well plates using a Multidrop Combi (ThermoFisher Scientific, Waltham, MA) dispenser. After the assay plates were incubated at 37 C/5% CO2 for approximately 0.5 hour, 23 nL of compounds dissolved in DMSO, positive controls or DMSO only was transferred into the assay plate by a pintool work station (Kalypsys, San Diego, CA). The assay plates were incubated at 37 C/5% CO2 for 40 hours. After 5 uL per well of CellTiter-Glo reagent was added into each well of the assay plates, the plates were incubated for 30 min at room temperature and the luminescence intensity of the plates was measured using a ViewLux (PerkinElmer, Shelton, CT) plate reader.
On the % scale 0 is the no-effect control and ±100 the full control effect; potency means the concentration at half of the fitted maximal effect.

**Q.** Which Potency does the source give for O=C1C[C@@H]2OCC=C3CN4CC[C@]56c7ccccc7N1[C@H]5[C@H]2[C@H]3C[C@H]46 here?
**A.** 26.6 µM (active)

**Q.** With Cc1ccn2nc(S(=O)(=O)Nc3c(F)cccc3F)nc2n1 as the compound, how does the “activity change, negative = cytotoxicity” value read?
**A.** 4.78% (inactive)

**Q.** For Cc1c([N+](=O)[O-])cc2c(c1[N+](=O)[O-])C(C)(C)CC2(C)C, which “activity change, negative = cytotoxicity” value is on record?
**A.** 1.92% (inactive)

**Q.** Which Potency does the source give for CC(=O)[O][Sn]([c]1ccccc1)([c]1ccccc1)[c]1ccccc1 here?
**A.** 0.122 µM (active)

**Q.** With CC(Cc1ccc2c(c1)OCO2)NO (stereo not given) as the compound, how does the “activity change, negative = cytotoxicity” value read?
**A.** -9.69% [at 95 µM] (inactive)

**Q.** For CC(Cl)CCl (stereo not given), which “activity change, negative = cytotoxicity” value is on record?
**A.** -4.84% (inactive)

**Q.** Which Potency does the source give for CC1=C2C[C@H]3[C@@H](CC=C4C[C@@H](O)CC[C@@]43C)[C@@H]2CC[C@]12O[C@@H]1C[C@H](C)CN[C@H]1[C@H]2C here?
**A.** 29.8 µM (active)

**Q.** For Clc1ccc(C(c2ccc(Cl)cc2)C(Cl)Cl)cc1, which Potency is on record?
**A.** 39.2 µM (active) and 19.3 µM (active)

**Q.** For CCCC[N+]1(C)CCCC1 (tested in a mixture with another compound), which “activity change, negative = cytotoxicity” value is on record?
**A.** 4.31% [at 95 µM] (inactive)

**Q.** For c1ccc2c(c1)cc1ccc3cccc4ccc2c1c34, which “activity change, negative = cytotoxicity” value is on record?
**A.** 14.4% [at 95 µM] (inactive)

**Q.** For CC(=O)O.CC(=O)O.CC(=O)O.CC(=O)O.CC(=O)O.CC(=O)O.CC(=O)O.O.O.[Cr].[Cr].[Cr], which “activity change, negative = cytotoxicity” value is on record?
**A.** -10.6% (inactive)

**Q.** With CCCCn1cc[n+](C)c1 (tested in a mixture with another compound) as the compound, how does the “activity change, negative = cytotoxicity” value read?
**A.** -3.21% (inactive)

**Q.** Which Potency does the source give for CN1C(=O)[C@@H](NC(=O)c2cc3ccccc3[nH]2)N=C(c2ccccc2)c2ccccc21 here?
**A.** 10.6 µM (active)

**Q.** For O=S(=O)(O)F, which “activity change, negative = cytotoxicity” value is on record?
**A.** -0.906% [at 95 µM] (inactive)

**Q.** For CC(O)C(=O)[O][Hg][c]1ccccc1 (stereo not given), which Potency is on record?
**A.** 0.273 µM (active)

**Q.** Which “activity change, negative = cytotoxicity” value does the source give for [O-][Cl+3]([O-])([O-])O here?
**A.** 12.1% [at 95 µM] (inactive)

**Q.** With O=C(O)CCCCCCNC1c2ccccc2CCc2ccccc21 as the compound, how does the “activity change, negative = cytotoxicity” value read?
**A.** 7.48% (inactive)

**Q.** With OCC(Br)CBr (stereo not given) as the compound, how does the “activity change, negative = cytotoxicity” value read?
**A.** 5.66% [at 95 µM] (inactive)

**Q.** Which Potency does the source give for Oc1ccc2[nH]cc(CCCCN3CC=C(c4ccccc4)CC3)c2c1 here?
**A.** 5.96 µM (active)

**Q.** For CSC(=O)c1c(C(F)F)nc(C(F)(F)F)c(C(=O)SC)c1CC(C)C, which Potency is on record?
**A.** 34.2 µM (active)

**Q.** With CC(=O)[O-].CC(=O)[O-].O.O.[Zn+2] as the compound, how does the “activity change, negative = cytotoxicity” value read?
**A.** -1.44% (inactive)

**Q.** With CNN as the compound, how does the “activity change, negative = cytotoxicity” value read?
**A.** 2.87% [at 95 µM] (inactive)

**Q.** For O=[N+]([O-])c1ccc(CCl)cc1, which “activity change, negative = cytotoxicity” value is on record?
**A.** -4.65% (inactive)

**Q.** For CCCCCON=O, which “activity change, negative = cytotoxicity” value is on record?
**A.** -6.51% [at 95 µM] (inactive)

**Q.** For CC(=O)[O-].CC(=O)[O-].CC(=O)[O-].[Sb+3], which activity change, negative = cytotoxicity is on record?
**A.** -1.26% [at 8.52 µM] (inactive)

**Q.** Which Potency does the source give for FC(F)C(F)(F)OCC(Cn1cncn1)c1ccc(Cl)cc1Cl (stereo not given) here?
**A.** 3.05 µM (active)

**Q.** Which Potency does the source give for CN(C)c1ccc(N)cc1 here?
**A.** 29.9 µM (active)

**Q.** Which Potency does the source give for N#Cc1c[nH]cc1-c1cccc2c1OC(F)(F)O2 here?
**A.** 13.7 µM (active)

**Q.** With C[C@]12C/C(=C/O)C(=O)C[C@@H]1CC[C@@H]1[C@@H]2CC[C@@]2(C)[C@H]1CC[C@]2(C)O as the compound, how does the Potency read?
**A.** 29.8 µM (active)

**Q.** For Oc1cccc(Cl)c1Cl, which “activity change, negative = cytotoxicity” value is on record?
**A.** 5.95% [at 95 µM] (inactive)

**Q.** With O=P(Cl)(Cl)Cl as the compound, how does the “activity change, negative = cytotoxicity” value read?
**A.** 0.667% [at 95 µM] (inactive)

**Q.** For S=C=NCCc1ccccc1, which “activity change, negative = cytotoxicity” value is on record?
**A.** -0.635% (inactive)

**Q.** For O=S(=O)(NS(=O)(=O)C(F)(F)F)C(F)(F)F, which “activity change, negative = cytotoxicity” value is on record?
**A.** -3.2% (inactive)

**Q.** For CCCN, which “activity change, negative = cytotoxicity” value is on record?
**A.** -0.299% [at 95 µM] (inactive)

**Q.** For CC(Cc1ccc(OCC(=O)O)cc1)NCC(O)c1csc(C(F)(F)F)n1 (stereo not given), which “activity change, negative = cytotoxicity” value is on record?
**A.** -13.1% (inactive)

**Q.** Which “activity change, negative = cytotoxicity” value does the source give for ClCBr here?
**A.** 12.1% [at 95 µM] (inactive)

**Q.** For Clc1c(Cl)c(Cl)c(Cl)c(Cl)c1Cl, which activity change, negative = cytotoxicity is on record?
**A.** 20.8% [at 8.52 µM] (inactive)

**Q.** For S=C=Nc1ccccc1, which “activity change, negative = cytotoxicity” value is on record?
**A.** 7.8% [at 95 µM] (inactive)

**Q.** For CC(=O)[O-].CC(=O)[O-].O.O.O.[Pb+2], which “activity change, negative = cytotoxicity” value is on record?
**A.** 9.4% (inactive)

**Q.** For CN/C(=N\[N+](=O)[O-])NCc1cnc(Cl)s1, which “activity change, negative = cytotoxicity” value is on record?
**A.** -2.21% (inactive)
